Among the test systems are NCI-H23 lung; NCI-H226 lung; NCI-H322M lung; HOP-62 NSCLC; NCI-H460 lung; HOP-92 NSCLC; A549/ATCC NSCLC; 786-0 renal; COLO 205 colon; DU-145 prostate; K-562 leukemia; MALME-3M melanoma; MDA-MB-231 breast; RXF 393 renal; SF-268 CNS; SF-295 CNS; SF-539 CNS; UACC-257 melanoma; M14 melanoma.
What all share (test): NCI-60 one-dose screen, 48 h (100 = growth as untreated, 0 = no growth, -100 = all killed)
Holding throughout (settings): 10 µM unless noted

About 83,000 compounds went through this panel and 20% of them were active in at least one assay; those are over-represented in the sample as a whole.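 Plates (96-well) were seeded with cells, treated with compound at one concentration, and incubated for 48 hours before percent growth was determined.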 Values without a mark were called inactive. The source made the active and inactive calls. How the source made its calls: active means growth percent below 10; inactive means the rest.

For the compound `O=c1ccn(C2CC=C(CO)O2)c(=O)[nH]1` (configuration not stated), the growth in the test on NCI-H23 lung was 91.9%; in the test with NCI-H226 lung, 95.7%; in the test with NCI-H322M lung it was 95.9%; in the test on HOP-62 NSCLC, 102%; in the test on NCI-H460 lung, 124%; with HOP-92 NSCLC it was 38.1%. Also, the growth with A549/ATCC NSCLC was 106%; in the test with 786-0 renal, 93.4%; in the test on COLO 205 colon, 106%; with DU-145 prostate, 108%; in the test on K-562 leukemia it was 92.8%; with MALME-3M melanoma, 80.9%. Moreover, the growth was 104% in the test on MDA-MB-231 breast; 8.91% (active) in the test on RXF 393 renal; 109% with SF-268 CNS; 92.9% in the test on SF-295 CNS; 99.8% in the test on SF-539 CNS; 78.3% in the test with UACC-257 melanoma. Moreover, the growth with M14 melanoma is 81.4%.
In the case of `CC(C)Cn1cnc2c(NCn3nc(-c4cc(Cl)cc(Cl)c4Cl)n(/N=C/c4ccc(Cl)cc4)c3=S)nc3ccccc3c21`, the growth is 80.9% in the test with NCI-H23 lung; 73.4% in the test on NCI-H226 lung; 81.6% with NCI-H322M lung; 79.4% in the test with HOP-62 NSCLC; 99.1% in the test with NCI-H460 lung; 45% in the test on HOP-92 NSCLC. Besides, the growth is 77.9% in the test with A549/ATCC NSCLC; 90.7% with 786-0 renal; 94.6% in the test on COLO 205 colon; 106% in the test with DU-145 prostate; 53.8% in the test with K-562 leukemia; 109% with MALME-3M melanoma. The growth is 73.4% in the test with MDA-MB-231 breast; 80.7% in the test on RXF 393 renal; 102% with SF-268 CNS; 71.9% in the test with SF-295 CNS; 90.4% in the test on SF-539 CNS; 77.2% with UACC-257 melanoma. Also, the growth in the test on M14 melanoma is 104%.
In the case of `C=CCN(/C=C/CN(CC=C)CC=C)CC=C`, the growth with NCI-H23 lung is 108%; with NCI-H226 lung it was 95.7%; in the test on NCI-H322M lung, 96.7%; in the test on HOP-62 NSCLC it was 97.7%; in the test on NCI-H460 lung, 105%; with HOP-92 NSCLC, 91.2%. In addition, the growth was 99.6% with A549/ATCC NSCLC; 104% in the test with 786-0 renal; 107% with COLO 205 colon; 110% in the test with DU-145 prostate; 100% in the test with K-562 leukemia; 102% in the test with MALME-3M melanoma. In addition, the growth with MDA-MB-231 breast was 90.4%; in the test on RXF 393 renal, 111%; in the test with SF-268 CNS, 105%; in the test on SF-295 CNS, 84.3%; in the test on SF-539 CNS, 99.7%; with UACC-257 melanoma, 108%. In the test with M14 melanoma, the growth was 103%.
In the case of `O=C(O)c1ccc2cccnc2c1O`, the growth with NCI-H23 lung was 8.65% (active); with NCI-H226 lung, 6.97% (active); in the test on NCI-H322M lung it was 12.4%; with HOP-62 NSCLC, 13.6%; in the test on NCI-H460 lung it was 6.87% (active); in the test with HOP-92 NSCLC, -29.3% (active). For the same compound, the growth is 10.4% in the test on A549/ATCC NSCLC; 7.02% (active) in the test on 786-0 renal; -70.9% (active) in the test on COLO 205 colon; 22.2% in the test with DU-145 prostate; 11.1% with K-562 leukemia; -7.97% (active) in the test with MALME-3M melanoma. Further, the growth in the test with MDA-MB-231 breast is 11.4%; in the test on RXF 393 renal, 27.7%; in the test with SF-268 CNS, 21.6%; in the test on SF-295 CNS, 6.02% (active); with SF-539 CNS, 10.4%; in the test with UACC-257 melanoma, -9.12% (active). Moreover, the growth in the test on M14 melanoma is 8.98% (active).
Consider `COc1cc(/C=C/c2cc(/C=C/c3ccc(O)c(OC)c3)n(C(=O)c3ccc(Cl)cc3)n2)ccc1O`, for which the growth in the test with NCI-H23 lung is 21.8%; in the test with NCI-H226 lung, 48.4%; in the test on NCI-H322M lung, 28.5%; with HOP-62 NSCLC, 20.3%; in the test with NCI-H460 lung it was 4.86% (active); in the test on HOP-92 NSCLC, -2.95% (active). The growth in the test on A549/ATCC NSCLC was 12.4%; in the test with 786-0 renal, 19.5%; in the test on COLO 205 colon, 98.7%; in the test with DU-145 prostate, 19.9%; in the test on K-562 leukemia it was 2.24% (active); with MALME-3M melanoma, 44.6%. In addition, the growth is 31.8% in the test with MDA-MB-231 breast; 15.3% in the test on RXF 393 renal; 27% in the test with SF-268 CNS; 48% in the test on SF-295 CNS; 10.1% with SF-539 CNS; 63.2% in the test on UACC-257 melanoma. In addition, the growth in the test on M14 melanoma is -1.11% (active).
Take `Cc1csc(C#Cc2cncc(O)c2)n1`: the growth is 111% with NCI-H23 lung; 109% with NCI-H226 lung; 113% in the test on NCI-H322M lung; 110% in the test with HOP-62 NSCLC; 121% with NCI-H460 lung; 121% with HOP-92 NSCLC. For the same compound, the growth in the test with A549/ATCC NSCLC was 108%; in the test with 786-0 renal it was 105%; in the test on COLO 205 colon it was 105%; in the test with DU-145 prostate, 116%; in the test with K-562 leukemia, 127%; in the test with MALME-3M melanoma, 96.7%. The growth in the test with MDA-MB-231 breast is 107%; in the test with RXF 393 renal, 69.9%; in the test on SF-268 CNS it was 131%; in the test with SF-295 CNS it was 121%; with SF-539 CNS, 108%; in the test with UACC-257 melanoma, 98.5%. The growth in the test on M14 melanoma was 111%.
For the compound `CCN(CC)CCCCCCCNc1c2ccc(Cl)cc2nc2ccc(OC)cc12`, the growth in the test with NCI-H23 lung is -24.3% (active); with NCI-H226 lung, -18.2% (active); with NCI-H322M lung, -35% (active); with HOP-62 NSCLC, -49.2% (active); in the test with NCI-H460 lung, -67.6% (active); in the test on HOP-92 NSCLC, -62.1% (active). Moreover, the growth in the test with A549/ATCC NSCLC is -37.9% (active); in the test on 786-0 renal, -57.5% (active); in the test on COLO 205 colon, -92.5% (active); with DU-145 prostate, -28.6% (active); in the test with K-562 leukemia, -21.5% (active); in the test on MALME-3M melanoma it was -20.6% (active). Moreover, the growth was -30% (active) in the test on MDA-MB-231 breast; -70.8% (active) in the test on RXF 393 renal; -59.1% (active) in the test on SF-268 CNS; -51.6% (active) in the test on SF-295 CNS; -71.2% (active) in the test on SF-539 CNS; -84.3% (active) in the test with UACC-257 melanoma. For the same compound, the growth with M14 melanoma was -48.8% (active).
As to `CCOC(=O)C1=CCC(n2cc(C)c(=O)[nH]c2=O)O1` (configuration not stated), the growth was 102% in the test on NCI-H23 lung; 89.5% with NCI-H226 lung; 101% in the test with NCI-H322M lung; 104% in the test on HOP-62 NSCLC; 114% in the test with NCI-H460 lung; 65% with HOP-92 NSCLC. Further, the growth with A549/ATCC NSCLC was 96.7%; in the test on 786-0 renal, 105%; in the test with COLO 205 colon it was 90.1%; in the test with DU-145 prostate it was 119%; with K-562 leukemia it was 99.4%; in the test on MALME-3M melanoma, 120%. Besides, the growth in the test with MDA-MB-231 breast was 97.3%; in the test with RXF 393 renal, -5.82% (active); in the test with SF-268 CNS, 117%; with SF-295 CNS, 116%; in the test on SF-539 CNS it was 101%; in the test with UACC-257 melanoma it was 96.3%. Further, the growth in the test on M14 melanoma was 106%.

The record behind these values is PubChem BioAssay (NCI).
